Data taken from PubChem BioAssay (NCI).
About 83,000 compounds went through this panel and 20% of them were active in at least one assay; those are over-represented in the sample as a whole.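 Interpretation: 100, growth as untreated; towards 0, rising growth inhibition; 0, no net growth; 0 to -100, cell death. Compounds scoring below 10 were considered active.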 Unmarked numbers belong to inactive results. Calls of active or inactive are those of the source.

Assays:
Experiment in all cases: NCI-60 one-dose screen, 48 h (100 = growth as untreated, 0 = no growth, -100 = all killed)
Conditions in all cases: 10 µM unless noted
SK-MEL-2 melanoma = test system: SK-MEL-2 melanoma
EKVX NSCLC = test system: EKVX NSCLC
SN12C renal = test system: SN12C renal
UO-31 renal = test system: UO-31 renal
TK-10 renal = test system: TK-10 renal
ACHN renal = test system: ACHN renal
CAKI-1 renal = test system: CAKI-1 renal
A498 renal = test system: A498 renal
CCRF-CEM leukemia = test system: CCRF-CEM leukemia
MOLT-4 leukemia = test system: MOLT-4 leukemia

With `Fc1cccc(Oc2ccc(Nc3ncnc4ccc(OCCCN5CCOCC5)cc34)cc2Cl)c1` the growth (SK-MEL-2 melanoma) was 93.3%, the growth (EKVX NSCLC) was 20.7% and the growth (SN12C renal) was 82.9%. The growth (UO-31 renal) was 30.4%, the growth (TK-10 renal) was 26.4% and the growth (ACHN renal) was 32.3%. The growth (CAKI-1 renal) was 30.4%, the growth (A498 renal) was -4.84% (active) and the growth (CCRF-CEM leukemia) was 58.8%. The growth (MOLT-4 leukemia) was 53.9%.

In the case of `CCCCNC(=O)Oc1ccc(/C(=C(/C)Cc2ccc(OC)cc2)c2ccc(OCCN3CCCC3)cc2)cc1`, the growth (SK-MEL-2 melanoma) is reported as 85.2%, the growth (EKVX NSCLC) is reported as 67.6% and the growth (SN12C renal) is reported as 72.6%. For the same molecule, the growth (UO-31 renal) was 53.5%, the growth (TK-10 renal) was 81.2% and the growth (ACHN renal) was 91.9%. It also gave a growth (CAKI-1 renal) of 70.5%, a growth (A498 renal) of 59.6% and a growth (CCRF-CEM leukemia) of 46%. It also gave a growth (MOLT-4 leukemia) of 34.4%.

`CCOC(=O)C1=C(c2ccccc2)N=C2SC=C(c3ccc(Cl)cc3)N2C1c1ccc(Br)cc1` (stereo not given) was tested, and the growth (SK-MEL-2 melanoma) was 96.4%, the growth (EKVX NSCLC) was 73.9% and the growth (SN12C renal) was 84.5%. It also gave a growth (UO-31 renal) of 73.2%, a growth (TK-10 renal) of 103% and a growth (ACHN renal) of 87.3%. The growth (CAKI-1 renal) was 61.3%, the growth (A498 renal) was 46.7% and the growth (CCRF-CEM leukemia) was 78.4%. The growth (MOLT-4 leukemia) was 39%.

`Cc1ccc(C(=O)c2ccc(CC(=O)N/N=C/c3ccccc3O)n2C)cc1` was tested, and the growth (SK-MEL-2 melanoma) was 89.6%, the growth (EKVX NSCLC) was 82.8% and the growth (SN12C renal) was 89.8%. For the same molecule, the growth (UO-31 renal) was 40.6%, the growth (TK-10 renal) was 85.1% and the growth (ACHN renal) was 53.2%. For the same molecule, the growth (CAKI-1 renal) was 64.5%, the growth (A498 renal) was 82% and the growth (CCRF-CEM leukemia) was 54.1%. The growth (MOLT-4 leukemia) was 74%.

For `CCCc1c(OC(=O)c2ccccc2)nc2[nH]c(=O)sc2c1C`, the growth (SK-MEL-2 melanoma) was 107%, the growth (EKVX NSCLC) was 97.9% and the growth (SN12C renal) was 92%. For the same molecule, the growth (UO-31 renal) was 82.3%, the growth (TK-10 renal) was 96.1% and the growth (ACHN renal) was 107%. The growth (CAKI-1 renal) was 95.6%, the growth (A498 renal) was 108% and the growth (CCRF-CEM leukemia) was 103%. For the same molecule, the growth (MOLT-4 leukemia) was 104%.

For `O=C(Cn1cc(CSc2nc3ccccc3o2)nn1)Nc1ccc(F)cc1F`, the growth (SK-MEL-2 melanoma) was 114%, the growth (EKVX NSCLC) was 119% and the growth (SN12C renal) was 96.4%. For the same molecule, the growth (UO-31 renal) was 103%, the growth (TK-10 renal) was 117% and the growth (ACHN renal) was 93.9%. For the same molecule, the growth (CAKI-1 renal) was 105%, the growth (A498 renal) was 112% and the growth (CCRF-CEM leukemia) was 113%. For the same molecule, the growth (MOLT-4 leukemia) was 120%.

Work on `O=C1c2c(c3c4ccccc4[nH]c3c3ccc4ccccc4c23)C(=O)N1CCN1CCOCC1` yielded a growth (SK-MEL-2 melanoma) of 69.9%, a growth (EKVX NSCLC) of 61.8% and a growth (SN12C renal) of 30.2%. The growth (UO-31 renal) was 27.6%, the growth (TK-10 renal) was 71.2% and the growth (ACHN renal) was 15.3%. It also gave a growth (CAKI-1 renal) of 32.8%, a growth (A498 renal) of 61.4% and a growth (CCRF-CEM leukemia) of 10.9%. The growth (MOLT-4 leukemia) was 6.38% (active).

In the case of `Cc1ccc2c(Cn3cc(CSc4nc5ccccc5o4)nn3)cc(=O)oc2c1`, the growth (SK-MEL-2 melanoma) is reported as 106%, the growth (EKVX NSCLC) is reported as 92.1% and the growth (SN12C renal) is reported as 102%. The growth (UO-31 renal) was 91.1%, the growth (TK-10 renal) was 122% and the growth (ACHN renal) was 103%. The growth (CAKI-1 renal) was 100%, the growth (A498 renal) was 90% and the growth (CCRF-CEM leukemia) was 93.4%. The growth (MOLT-4 leukemia) was 108%.

With `Cc1sc2nc(NCCc3c[nH]c4ccc(Cl)cc34)[nH]c(=O)c2c1C` the growth (SK-MEL-2 melanoma) was 78.5%, the growth (EKVX NSCLC) was 41.7% and the growth (SN12C renal) was 51.7%. The growth (UO-31 renal) was 18.6%, the growth (TK-10 renal) was 63.9% and the growth (ACHN renal) was 42.9%. It also gave a growth (CAKI-1 renal) of 12%, a growth (A498 renal) of 69.4% and a growth (CCRF-CEM leukemia) of 33.9%. The growth (MOLT-4 leukemia) was 38.7%.

For `CN1C(=O)/C(=C\c2nc([P+](c3ccccc3)(c3ccccc3)c3ccccc3)c(N3CCOCC3)o2)SC1=S`, the growth (SK-MEL-2 melanoma) was 71.5%, the growth (EKVX NSCLC) was 92.3% and the growth (SN12C renal) was 68.4%. For the same molecule, the growth (UO-31 renal) was 80.4%, the growth (TK-10 renal) was 106% and the growth (ACHN renal) was 102%. The growth (CAKI-1 renal) was 91.5%, the growth (A498 renal) was 85.6% and the growth (CCRF-CEM leukemia) was 19.9%. It also gave a growth (MOLT-4 leukemia) of 81.5%.

Work on `COc1cc(/C=C/C(=O)c2ccc(F)cc2)ccc1OCCCCOc1ccc(/C=C/C(=O)c2c(C)nc3ccccc3c2C)cc1OC` yielded a growth (SK-MEL-2 melanoma) of 50.5%, a growth (EKVX NSCLC) of 133% and a growth (SN12C renal) of 115%. It also gave a growth (UO-31 renal) of 86.8%, a growth (TK-10 renal) of 114% and a growth (ACHN renal) of 95.8%. The growth (CAKI-1 renal) was 80.6%, the growth (A498 renal) was 113% and the growth (CCRF-CEM leukemia) was 80.5%. For the same molecule, the growth (MOLT-4 leukemia) was 67%.

With `COC(=O)[C@]1(C)CCC[C@]2(C)[C@H]3C[C@H]4C(C(C)C)=C[C@]3(CC[C@H]21)[C@@H]1C(=O)CC[C@H](OCCC#N)[C@@H]14` the growth (SK-MEL-2 melanoma) was 86.6%, the growth (EKVX NSCLC) was 57.1% and the growth (SN12C renal) was 93.5%. It also gave a growth (UO-31 renal) of 71.1%, a growth (TK-10 renal) of 94.8% and a growth (ACHN renal) of 87.5%. The growth (CAKI-1 renal) was 68%, the growth (A498 renal) was 105% and the growth (CCRF-CEM leukemia) was 81.5%. It also gave a growth (MOLT-4 leukemia) of 48.6%.
